For part of these data: Potency and affinity values are given separately.
Key:
Parameters in all cases: scale not given: direction of the effect not stated beside the values
[1] = biological target: Protein translocase subunit SecA (Escherichia coli (strain K12)) (UniProt P10408); experiment: Assay to Identify E. coli SecA ATPase Inhibitors; type: functional; settings: 30 µM
[2] = biological target: T1, Ubiquitin-activating enzyme e1, putative (Leishmania donovani (strain BPK282A1)) (UniProt E9BSI1); experiment: Leishmania donovani Ubiquitin Activating Enzyme (LdE1); type: functional; settings: 30 µM
T1 sequence (whole entry): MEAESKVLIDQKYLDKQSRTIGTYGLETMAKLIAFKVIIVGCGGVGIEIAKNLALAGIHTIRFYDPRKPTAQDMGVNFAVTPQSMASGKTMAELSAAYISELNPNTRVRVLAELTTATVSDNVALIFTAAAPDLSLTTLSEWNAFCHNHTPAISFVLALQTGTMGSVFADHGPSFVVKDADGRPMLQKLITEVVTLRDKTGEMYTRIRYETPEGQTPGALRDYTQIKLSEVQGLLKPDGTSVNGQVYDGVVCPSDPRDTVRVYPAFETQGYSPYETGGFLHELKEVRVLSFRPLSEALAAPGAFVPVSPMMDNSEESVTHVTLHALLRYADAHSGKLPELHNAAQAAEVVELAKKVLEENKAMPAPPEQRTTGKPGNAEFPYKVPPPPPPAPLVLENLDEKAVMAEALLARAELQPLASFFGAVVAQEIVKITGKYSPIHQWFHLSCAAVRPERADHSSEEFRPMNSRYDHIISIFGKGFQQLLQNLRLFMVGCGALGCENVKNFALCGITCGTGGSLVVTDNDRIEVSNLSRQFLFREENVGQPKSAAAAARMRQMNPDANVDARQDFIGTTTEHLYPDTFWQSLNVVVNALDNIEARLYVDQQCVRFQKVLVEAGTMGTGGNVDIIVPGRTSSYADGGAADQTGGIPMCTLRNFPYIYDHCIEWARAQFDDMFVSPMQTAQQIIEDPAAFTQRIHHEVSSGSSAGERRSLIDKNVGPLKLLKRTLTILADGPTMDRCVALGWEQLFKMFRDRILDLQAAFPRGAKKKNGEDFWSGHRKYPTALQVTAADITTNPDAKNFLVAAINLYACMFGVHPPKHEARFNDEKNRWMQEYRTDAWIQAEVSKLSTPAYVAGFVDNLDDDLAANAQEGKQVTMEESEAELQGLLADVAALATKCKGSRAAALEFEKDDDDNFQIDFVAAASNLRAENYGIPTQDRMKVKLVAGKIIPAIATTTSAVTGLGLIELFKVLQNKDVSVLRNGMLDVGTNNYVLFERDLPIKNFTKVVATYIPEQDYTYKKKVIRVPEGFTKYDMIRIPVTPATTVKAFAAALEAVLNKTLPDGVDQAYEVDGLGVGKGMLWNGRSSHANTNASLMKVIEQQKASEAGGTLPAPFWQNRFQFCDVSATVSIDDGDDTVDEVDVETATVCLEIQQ

[3] = biological target: AMP-activated protein kinase, AMPK (Homo sapiens) (UniProt P54646+O43741+P54619+Q9UGJ0+Q9Y478+Q13131+Q9UGI9); experiment: AMP-dependent Kinase enzyme assay. An in vitro enzyme assay that detects ADP turnover that is directly proportional to AMPK activity. This uses naive AMPK that is activated during the assay with MK-8722; type: functional; settings: 30 µM
[4] = biological target: Sialic acid-binding Ig-like lectin 9 (Homo sapiens) (UniProt Q9Y336); experiment: Hs-Siglec9 ALPHAscreen SOP 20170721; settings: 10 µM
Trypanosoma cruzi = experiment: Trypanosoma cruzi phosphomannomutase and mannose-1-phosphate guanylyltransferase assay; type: functional; settings: 10 µM
[5] = biological target: T2, Arginase-2, mitochondrial (Homo sapiens) (UniProt P78540); experiment: in vitro enzyme assay to detect the production of urea directly proportional to the activity of Arginase II; type: functional; settings: 33.3 µM; further: in the data most compounds retested in dose-response had high values
T2 sequence (whole entry): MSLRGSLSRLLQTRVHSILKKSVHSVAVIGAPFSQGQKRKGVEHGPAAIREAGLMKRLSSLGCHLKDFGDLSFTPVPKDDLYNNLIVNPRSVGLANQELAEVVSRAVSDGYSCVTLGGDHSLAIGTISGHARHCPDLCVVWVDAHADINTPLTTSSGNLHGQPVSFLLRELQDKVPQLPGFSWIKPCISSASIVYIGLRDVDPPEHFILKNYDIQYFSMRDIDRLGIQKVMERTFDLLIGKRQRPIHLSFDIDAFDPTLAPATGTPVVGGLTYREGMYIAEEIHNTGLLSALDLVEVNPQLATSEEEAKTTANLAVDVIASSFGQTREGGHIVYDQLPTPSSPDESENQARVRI

[6] = biological target: T3, Proteasome subunit beta (Trypanosoma cruzi) (UniProt O96673); experiment: Trypanosoma cruzi proteasome chymotrypsin-like activity (TcProtChymo) assay.; further: in the data most compounds retested in dose-response had high values; type: functional; settings: 9.37 µM
T3 sequence (whole entry): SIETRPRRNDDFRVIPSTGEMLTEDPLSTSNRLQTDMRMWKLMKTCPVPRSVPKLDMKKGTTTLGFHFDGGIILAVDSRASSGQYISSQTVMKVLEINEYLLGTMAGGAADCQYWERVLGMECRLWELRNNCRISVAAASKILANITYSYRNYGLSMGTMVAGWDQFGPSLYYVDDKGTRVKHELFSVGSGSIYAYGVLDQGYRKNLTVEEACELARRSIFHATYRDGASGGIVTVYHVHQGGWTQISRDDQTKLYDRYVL

Homo sapiens = organism: Homo sapiens; experiment: To identify inhibition of the IFN signalling (Jak-Stat) pathway via expression of an eGFP reporter gene under the control of an IFN-stimulated response element (ISRE) containing MxA promoter.; type: functional; settings: 30 µM
[7] = biological target: T4, Tyrosyl-tRNA synthetase, putative (Trypanosoma cruzi (strain CL Brener)) (UniProt Q4DSP6); experiment: Trypanosoma cruzi tyrosyl tRNA synthetase (TcYRS) _High Tyrosine SOP; type: functional; settings: 30 µM; further: in the data most compounds retested in dose-response had high values
T4 sequence (whole entry): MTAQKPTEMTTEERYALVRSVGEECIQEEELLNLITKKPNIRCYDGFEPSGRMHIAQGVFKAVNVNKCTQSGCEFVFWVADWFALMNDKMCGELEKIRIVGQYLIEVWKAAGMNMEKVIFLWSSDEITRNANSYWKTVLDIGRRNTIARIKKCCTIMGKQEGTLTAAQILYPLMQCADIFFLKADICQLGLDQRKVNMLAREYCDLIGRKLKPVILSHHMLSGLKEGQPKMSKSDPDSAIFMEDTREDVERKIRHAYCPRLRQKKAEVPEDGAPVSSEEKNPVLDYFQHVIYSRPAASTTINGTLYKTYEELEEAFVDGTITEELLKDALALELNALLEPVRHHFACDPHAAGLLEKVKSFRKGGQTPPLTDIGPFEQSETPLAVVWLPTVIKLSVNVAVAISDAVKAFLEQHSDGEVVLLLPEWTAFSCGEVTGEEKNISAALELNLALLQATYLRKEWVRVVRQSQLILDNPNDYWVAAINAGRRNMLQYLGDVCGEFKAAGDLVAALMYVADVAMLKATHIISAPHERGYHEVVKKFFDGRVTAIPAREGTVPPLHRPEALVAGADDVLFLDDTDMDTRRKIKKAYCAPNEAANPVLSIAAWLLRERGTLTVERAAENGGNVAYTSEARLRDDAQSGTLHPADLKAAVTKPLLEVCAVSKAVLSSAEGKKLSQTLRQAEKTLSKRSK

[8] = biological target: T4, Tyrosyl-tRNA synthetase, putative (Trypanosoma cruzi (strain CL Brener)); experiment: Trypanosoma cruzi tyrosyl tRNA synthetase (TcYRS) SOP; type: functional; settings: 30 µM
[9] = biological target: Chromo domain-containing protein 1 (Saccharomyces cerevisiae (strain ATCC 204508 / S288c) (Baker's yeast)) (UniProt P32657); experiment: ScCHD-1 Enzyme Inhibition Assay; type: functional; settings: 30 µM; further: in the data most compounds retested in dose-response had high values
Sequence of Chromo domain-containing protein 1 (Saccharomyces cerevisiae (strain ATCC 204508 / S288c) (Baker's yeast)) (P32657 whole entry, the tested form may be a part): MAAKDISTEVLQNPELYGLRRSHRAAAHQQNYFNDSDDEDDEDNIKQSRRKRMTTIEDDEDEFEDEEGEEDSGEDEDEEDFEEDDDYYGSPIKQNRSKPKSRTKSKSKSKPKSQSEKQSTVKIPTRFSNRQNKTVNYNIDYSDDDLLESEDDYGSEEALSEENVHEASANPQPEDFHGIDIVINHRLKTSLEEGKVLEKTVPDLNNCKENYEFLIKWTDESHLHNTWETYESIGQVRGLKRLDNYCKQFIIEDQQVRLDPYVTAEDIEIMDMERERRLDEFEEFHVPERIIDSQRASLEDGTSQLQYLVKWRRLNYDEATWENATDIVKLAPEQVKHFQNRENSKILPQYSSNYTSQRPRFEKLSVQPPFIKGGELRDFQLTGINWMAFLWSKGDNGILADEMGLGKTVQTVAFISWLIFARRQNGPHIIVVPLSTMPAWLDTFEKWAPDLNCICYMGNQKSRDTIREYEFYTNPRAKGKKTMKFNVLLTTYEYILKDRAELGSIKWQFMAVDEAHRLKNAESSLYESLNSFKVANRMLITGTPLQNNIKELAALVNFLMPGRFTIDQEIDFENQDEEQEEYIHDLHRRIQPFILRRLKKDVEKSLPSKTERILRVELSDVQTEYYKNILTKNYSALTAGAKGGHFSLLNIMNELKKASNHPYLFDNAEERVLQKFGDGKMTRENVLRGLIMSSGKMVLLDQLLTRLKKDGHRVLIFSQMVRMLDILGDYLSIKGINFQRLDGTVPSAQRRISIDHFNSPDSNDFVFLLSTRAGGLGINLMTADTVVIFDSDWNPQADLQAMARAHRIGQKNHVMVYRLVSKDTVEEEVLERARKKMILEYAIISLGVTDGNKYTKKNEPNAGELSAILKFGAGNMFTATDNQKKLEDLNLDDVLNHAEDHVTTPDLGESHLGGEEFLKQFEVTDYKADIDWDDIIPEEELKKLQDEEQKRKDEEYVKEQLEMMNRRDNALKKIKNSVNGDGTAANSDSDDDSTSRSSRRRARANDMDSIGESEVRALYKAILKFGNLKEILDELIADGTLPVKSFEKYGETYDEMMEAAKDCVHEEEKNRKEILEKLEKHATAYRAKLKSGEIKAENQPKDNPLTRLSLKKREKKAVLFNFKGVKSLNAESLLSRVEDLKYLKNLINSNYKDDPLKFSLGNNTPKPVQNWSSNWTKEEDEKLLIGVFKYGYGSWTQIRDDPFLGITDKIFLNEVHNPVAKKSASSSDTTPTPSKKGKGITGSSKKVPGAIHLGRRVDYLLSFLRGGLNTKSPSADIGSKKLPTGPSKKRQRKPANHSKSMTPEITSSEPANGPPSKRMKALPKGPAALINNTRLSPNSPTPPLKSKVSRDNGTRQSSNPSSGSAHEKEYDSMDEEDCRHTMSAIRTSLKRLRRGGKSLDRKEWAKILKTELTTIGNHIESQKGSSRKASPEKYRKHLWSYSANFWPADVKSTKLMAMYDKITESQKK

Sequence of Sialic acid-binding Ig-like lectin 9 (Homo sapiens) (Q9Y336 whole entry): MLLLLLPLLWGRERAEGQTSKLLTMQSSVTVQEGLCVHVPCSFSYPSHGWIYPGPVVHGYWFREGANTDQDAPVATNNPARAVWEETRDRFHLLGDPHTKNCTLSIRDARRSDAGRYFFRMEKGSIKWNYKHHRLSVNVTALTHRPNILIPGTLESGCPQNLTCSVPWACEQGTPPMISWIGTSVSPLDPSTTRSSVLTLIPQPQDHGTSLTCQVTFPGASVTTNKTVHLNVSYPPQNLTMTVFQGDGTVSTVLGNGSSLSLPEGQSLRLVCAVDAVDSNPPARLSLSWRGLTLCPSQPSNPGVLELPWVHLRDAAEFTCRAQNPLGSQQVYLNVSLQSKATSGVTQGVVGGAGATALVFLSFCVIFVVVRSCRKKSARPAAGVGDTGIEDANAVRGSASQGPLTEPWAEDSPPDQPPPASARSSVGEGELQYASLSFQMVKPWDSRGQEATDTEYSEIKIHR
Sequence of Protein translocase subunit SecA (Escherichia coli (strain K12)) (P10408 whole entry): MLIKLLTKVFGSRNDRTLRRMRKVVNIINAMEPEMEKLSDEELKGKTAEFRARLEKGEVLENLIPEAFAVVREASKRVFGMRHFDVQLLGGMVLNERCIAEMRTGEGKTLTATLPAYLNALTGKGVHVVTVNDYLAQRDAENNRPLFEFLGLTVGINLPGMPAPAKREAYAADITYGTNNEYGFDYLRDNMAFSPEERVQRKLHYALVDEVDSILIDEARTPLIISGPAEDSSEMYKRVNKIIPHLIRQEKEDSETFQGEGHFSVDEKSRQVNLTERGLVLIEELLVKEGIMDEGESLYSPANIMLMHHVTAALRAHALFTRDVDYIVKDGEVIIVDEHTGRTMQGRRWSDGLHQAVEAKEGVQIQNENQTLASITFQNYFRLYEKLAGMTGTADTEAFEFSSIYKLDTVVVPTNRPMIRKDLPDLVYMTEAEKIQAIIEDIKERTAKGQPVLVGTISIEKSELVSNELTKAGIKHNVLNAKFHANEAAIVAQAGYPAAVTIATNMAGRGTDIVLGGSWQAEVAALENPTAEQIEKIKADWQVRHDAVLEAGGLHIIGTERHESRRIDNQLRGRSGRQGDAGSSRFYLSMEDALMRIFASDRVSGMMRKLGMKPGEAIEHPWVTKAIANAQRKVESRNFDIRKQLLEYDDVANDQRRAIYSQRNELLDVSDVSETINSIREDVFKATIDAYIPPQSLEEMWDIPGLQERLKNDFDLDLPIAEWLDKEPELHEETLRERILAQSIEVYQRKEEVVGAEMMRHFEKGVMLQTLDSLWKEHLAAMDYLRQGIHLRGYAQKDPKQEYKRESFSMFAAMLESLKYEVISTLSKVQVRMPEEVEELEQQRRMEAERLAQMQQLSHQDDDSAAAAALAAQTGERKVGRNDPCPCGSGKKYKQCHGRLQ

| SMILES | Percent Effect [1] [%] | Percent Effect [2] [%] | Percent Effect [3] [%] | Percent Effect [4] [%] | Percent Effect (Trypanosoma cruzi) [%] | Percent Effect [5] [%] | Percent Effect [6] [%] | Percent Effect (Homo sapiens) [%] | Percent Effect [7] [%] | Percent Effect [8] [%] | Percent Effect [9] [%] |
| --- | --- | --- | --- | --- | --- | --- | --- | --- | --- | --- | --- |
| CS(=O)(=O)CC(=O)N1C[C@@H]2COC[C@]2(c2nnc(C3CC3)o2)C1 | -5.11 | 21.3 | -7.29 | -4.69 | 3.86 | -53.9 | 14 | 19.8 | 3.12 | 22.5 | -11.9 |
| CS(=O)(=O)NCc1cnc2n1CCN(Cc1ccsc1)CC2 | 1.5 | 21.9 | -6.69 | 5.11 | -5.16 | -18 | 14.6 | 18.3 | 8.33 | 3.7 | 0.00549 |
| Cc1oc(C)c(C(=O)NCc2ccccc2S(=O)(=O)N(C)C)c1C | -1.39 | 10.5 | 8.5 | 1.67 | -3.01 | -3.83 | 8.19 | 2.68 | 1.47 | 7.32 | -5.82 |
| O=C(CCc1cccc(F)c1F)N1CCN(Cc2ccco2)CC1 | 0.132 | 2.7 | -1.7 | 9.76 | 3.48 | 0.476 | 10.3 | 0.925 | 0.529 | -2.44 | -2.5 |
| Cc1nc(C)n(CC2CCCN(CCOc3cccc(C#N)c3)C2)n1 (stereo unspecified) | 1.74 | 21.6 | 7.7 | 4.91 | -8.4 | 24.9 | 11.2 | 17.4 | 0.493 | -1.24 | -4.16 |
| Cc1nc(C)n(CC2CCCCN2CC(=O)NC2CCOCC2)n1 (stereo unspecified) | -5.64 | 18.2 | 6.87 | 5.39 | 6.37 | -6.05 | 5.07 | -0.818 | 3.88 | 19.5 | -7.41 |
| O=C(O)c1ccc(S(=O)(=O)Nc2ccc(Cl)c(F)c2)c(F)c1 | -2.14 | -2.7 | -7.96 | 15.3 | 1.04 | 1.6 | -1.08 | 8.28 | -13.3 | -18.5 | -4.26 |
| Cc1nn(C)c2c(NCc3ccccc3F)nc(C3CC3)nc12 | -4.24 | 13 | 15.3 | 12.8 | 9.14 | -63.5 | 20.6 | 38.1 | -3.23 | 13.6 | -3.61 |
| Cc1ccc(CN2CCCC3(COCCN(Cc4c[nH]nn4)C3)C2)o1 (stereo unspecified) | -2.92 | 2.67 | 3.3 | 8.61 | 0.965 | -22.8 | 0.855 | 4.18 | 7.29 | 10 | -3.22 |
| Cc1ccc(C(=O)NCCS(C)(=O)=O)c(=O)[nH]1 | -3.94 | 16.2 | -7.64 | -5.87 | 4.88 | 10.4 | 16.1 | 7.03 | 9.9 | 15.8 | -5.72 |
| CC(C(=O)N1CCc2ccccc2C1)n1cc(Br)cn1 (stereo unspecified) | -0.393 | 0 | -6.91 | 6.63 | 4.42 | -6.9 | 7.82 | 19.8 | 4.3 | 13.6 | -3.62 |
| CC(=O)N1CCC(c2cncc(Oc3ccccc3)n2)CC1 | -10 | 0 | 9.22 | -2.36 | -4.33 | -1.17 | 8.19 | 14 | -1.06 | 3.85 | -3.75 |
| O=C1COc2c(cccc2C(=O)N2CCCCC2Cn2cccn2)N1 (stereo unspecified) | -1.42 | 10.4 | 2.71 | 5.65 | -2.84 | 3.16 | 14.6 | 10.8 | 6.67 | 11.8 | -12.7 |
| Cc1nccnc1CN1CCC2(CCCN(C3CCOCC3)C2=O)C1 (stereo unspecified) | -2.05 | -2.74 | -4.08 | 1.19 | 2.98 | -2.79 | 12.8 | 13.9 | 5.21 | 6.17 | 0.026 |
| Cc1cccc2cc(CNCCCN3CCOCC3)c(=O)[nH]c12 | -7.31 | 17.6 | -2.19 | 3.5 | 6.13 | -2.09 | 11.2 | 2.24 | 3.23 | 14.3 | -27.6 |
| COCCn1cc(C(=O)N2CCCC2c2cccc(F)c2)ccc1=O (stereo unspecified) | 1.54 | -5.41 | -0.655 | 0.523 | -2.7 | 2.38 | 7.07 | -0.304 | -2.65 | -56.1 | -2.35 |
| c1nc(COCC2CC2)c2n1CCCN(CC1CC1)C2 | -8.2 | -2.67 | 1.44 | 3.77 | -2.12 | -22.4 | -0.513 | -0.93 | -1.04 | 0 | 0.35 |
| Cc1cnc(Nc2nccnc2C2CCN(C)CC2)s1 | 3.01 | 13.3 | 9.68 | -6.36 | -4.92 | 0.699 | 5.2 | 10.5 | 7.45 | 8.97 | -6.78 |
| Cc1cnn(Cc2cc(F)ccc2F)c1NC(=O)C1COCCO1 (stereo unspecified) | -7.31 | 2.67 | 1.44 | 22.4 | 0.876 | 4.17 | 5.75 | 5.83 | 4.92 | 13.6 | -4.84 |
| CN(C)c1ncc(-c2cc(C(=O)O)n(CC3CC3)c2)cn1 | -1.6 | -2.7 | 5.47 | -3.4 | 1.95 | -0.833 | 7.69 | 7.22 | 5.94 | -3.66 | -8.88 |
| COC(=O)C(C)(C)NC(=O)C1CC(=O)N(C2CCCC2)C1 (stereo unspecified) | -0.563 | 11 | -0.48 | 5.96 | 3.17 | -2.79 | 9.85 | 26.3 | 11.5 | 25.9 | -1.54 |

From ChEMBL document CHEMBL3988442, “University of Dundee, Small-Polar-MMV Screening Library” (2021)
